Experiment [1] concerns the target Lysosomal acid glucosylceramidase (Homo sapiens) (UniProt P04062). Nature of the experiment: Glucocerebrosidase-p2 (AID 348; in the data active = potency below about 10 µM; also: potency is read from the fitted curve at half-maximal effect). Conditions: purified GBA, blue fluorogenic substrate, 40 min. An outline of the steps: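 Compounds titrated from 0.6 nM upwards against 0.2 nM enzyme in pH 5.9 citric acid/KH2PO4, taurocholate, tween-20; blue fluorogenic substrate 80 uM, 40 min room temperature, stopped and read Ex 365/Em 440 for AC50.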

Experiment [2] is described as follows: AP1 Signaling Pathway (AID 357).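 Also: ME-180 reporter cells stimulated with EGF at its EC50 level; % is scaled to controls: 0 for no effect and ±100 for the full control effect.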 The conditions noted are these: ME-180 AP-1-bla reporter, EGF-induced, beta-lactamase ratio, 5 h; at 7.69 µM (top of the series) unless noted. The procedure, abridged:
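In this screen, ME-180 cells in Opti-MEM with 0.5% dialyzed FBS received EC50 EGF and compound titrations for 5 h. AP-1 reporter beta-lactamase was detected via CCF4 ratio, giving AC50 for positive and negative modulators.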

The target of experiment [3] is Cytochrome P450 1A2 (Homo sapiens) (UniProt P05177). Nature of the experiment: p450-cyp1a2 (AID 410; calls by dose curve; also: potency is read from the fitted curve at half-maximal effect;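 as to activity change, negative = inhibition: -100% = full effect of reference inhibitor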). The conditions noted are these: recombinant CYP1A2, luciferin-ME demethylation, luminescence; series mostly up to 11.4 µM. An outline of the steps: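 Luminescent readout of luciferin formed from Luciferin-ME by human CYP1A2; data normalized against complete inhibition by 57 uM furafylline. Enzyme 20nM, substrate 100uM at Km, 100mM KPO4 buffer, 60 min reaction at room temperature.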
Cytochrome P450 1A2 (Homo sapiens), sequence (P05177 whole entry, looked up): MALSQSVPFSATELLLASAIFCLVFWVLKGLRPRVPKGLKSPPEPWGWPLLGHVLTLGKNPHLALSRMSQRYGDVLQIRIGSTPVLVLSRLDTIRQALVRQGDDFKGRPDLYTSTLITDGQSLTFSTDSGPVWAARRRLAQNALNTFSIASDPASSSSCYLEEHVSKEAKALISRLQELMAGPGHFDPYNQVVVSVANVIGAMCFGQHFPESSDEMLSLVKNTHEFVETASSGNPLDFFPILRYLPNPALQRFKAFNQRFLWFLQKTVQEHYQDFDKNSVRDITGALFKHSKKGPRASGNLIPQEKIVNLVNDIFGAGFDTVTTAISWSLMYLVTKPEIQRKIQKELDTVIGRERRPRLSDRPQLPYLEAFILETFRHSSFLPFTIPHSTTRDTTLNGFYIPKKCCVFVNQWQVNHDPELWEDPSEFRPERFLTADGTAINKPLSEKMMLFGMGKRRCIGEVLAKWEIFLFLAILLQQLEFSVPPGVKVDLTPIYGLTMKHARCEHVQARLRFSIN

Experiment [4] is described as follows: NFAT Signaling Pathway (AID 444).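 Also: carbachol stimulus at about its EC50 of 1 µM final; % is scaled to controls: 0 for no effect and ±100 for the full control effect.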 The conditions noted are these: Jurkat NFAT-bla M1, carbachol, beta-lactamase ratio, 5 h; at 7.69 µM (top of the series) unless noted. The procedure, abridged: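 Jurkat cells carrying an NFAT-driven β-lactamase reporter and co-transfected muscarinic M1 receptor were treated with compound plus carbachol (1 uM final, an EC50 level) for 5 h at 37 °C. CCF4 loading followed for 1 h at RT; 460/530 nm ratio gave %activity.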

Experiment [5] can be described thus: Stat Signaling Pathway (AID 446).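 Also: ME-180 cervical cancer cells given 40 pM IL-6 alongside compound; SIE-controlled beta-lactamase reporter measured as 460/530 nm FRET emission ratio; % is scaled to controls: 0 for no effect and ±100 for the full control effect.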 The conditions noted are these: ME-180 SIE beta-lactamase reporter, IL-6 stimulated, 5 h; at 7.69 µM (top of the series) unless noted. An outline of the steps:
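ME-180 SIE-bla cells; overnight plating; cpd + IL-6 40 pM, 5 h, 37 C; LiveBLAzer 2.5 h RT; 460/530 nm emission ratio. Normalized to 300 pM IL-6 and 125 nM JAK inhibitor controls.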

For experiment [6], the target named is Glucocorticoid receptor (Homo sapiens) (UniProt P04150). Kind of experiment: GR-GFP Redistribution (AID 450;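 active = compounds whose dose series gives a full or clear partial fitted curve of increased nuclear translocation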; also: potency is read from the fitted curve at half-maximal effect). Conditions: U2OS GR-GFP nuclear translocation, laser cytometry, 2 h.
Glucocorticoid receptor (Homo sapiens), sequence (P04150 whole entry, looked up): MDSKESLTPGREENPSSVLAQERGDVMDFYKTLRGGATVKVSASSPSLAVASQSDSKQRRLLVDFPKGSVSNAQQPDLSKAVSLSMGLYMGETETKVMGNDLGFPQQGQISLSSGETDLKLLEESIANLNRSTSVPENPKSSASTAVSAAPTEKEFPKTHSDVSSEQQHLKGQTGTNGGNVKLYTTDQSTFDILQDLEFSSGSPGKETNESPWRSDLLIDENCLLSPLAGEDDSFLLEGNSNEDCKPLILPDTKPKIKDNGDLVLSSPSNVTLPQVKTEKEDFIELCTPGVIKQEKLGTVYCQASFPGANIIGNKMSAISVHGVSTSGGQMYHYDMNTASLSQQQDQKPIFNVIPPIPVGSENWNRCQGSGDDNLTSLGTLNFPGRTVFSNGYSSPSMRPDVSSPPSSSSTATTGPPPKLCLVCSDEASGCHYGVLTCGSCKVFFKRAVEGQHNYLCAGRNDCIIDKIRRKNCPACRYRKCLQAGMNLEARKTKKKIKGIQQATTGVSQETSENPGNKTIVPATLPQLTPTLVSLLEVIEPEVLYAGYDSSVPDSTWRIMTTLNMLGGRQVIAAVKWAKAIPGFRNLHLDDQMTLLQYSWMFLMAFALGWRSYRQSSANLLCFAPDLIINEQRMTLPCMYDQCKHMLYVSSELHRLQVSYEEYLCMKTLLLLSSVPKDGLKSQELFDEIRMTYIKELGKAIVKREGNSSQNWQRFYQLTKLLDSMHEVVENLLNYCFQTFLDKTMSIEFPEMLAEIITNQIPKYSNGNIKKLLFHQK
The target is the same in experiment [7]. Kind of experiment: GR-EFC Redistribution (AID 451; calls by dose curve; also: potency is read from the fitted curve at half-maximal effect). Conditions: CHO-K1 GR-EFC translocation, beta-gal luminescence, 2 h. An outline of the steps:
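CHO-K1 cells stably expressing nuclear-localized β-gal enzyme acceptor and GR fused C-terminally to the enzyme donor fragment; ligand-driven nuclear translocation restores β-gal by complementation. Compounds titrated up to 46 uM final, 2 h at 37 °C; luminescence read.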

For experiment [8], the target named is Mitogen-activated protein kinase 10 (Mus musculus) (UniProt Q61831). Kind of experiment: JNK3 AlphaScreen Assay (AID 530).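 Also: kinase came from lysate of stimulated human HepG2 cells; signal reports phosphorylation of biotinylated GST-cJun 1-79 at Ser73 with 10 µM ATP; % is scaled to controls: 0 for no effect and ±100 for the full control effect.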 The conditions noted are these: JNK3 lysate, c-Jun phosphorylation; series mostly up to 11.4 µM. The procedure, abridged: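 Inhibitors reduce antibody binding to phosphorylated biotin-cJun, lowering AlphaScreen luminescence. Lysates from HepG2 cells pre-activated by IL-1beta plus TNF-alpha supplied JNK3; compounds were titrated.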
For orientation: In Alpha technology, singlet oxygen from a donor bead excites a nearby acceptor bead.

The target in experiment [9] is 3',5'-cyclic-AMP phosphodiesterase 4B (Homo sapiens) (UniProt Q07343). Kind of experiment: qHTS Assay for Inhibitors of PDE-IV (AID 607; active = well fitted activation curve with a large enough effect in the main read-out, with a control signal flat, not every such curve was filed as active; also: % of control where 0% means no effect). Conditions: HEK293 ACTOne CNG channel cells, membrane potential fluorescence; series mostly up to 22.9 µM. The procedure, abridged:
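ACTOne HEK293 cells carry a modified cAMP-gated CNG channel and express endogenous PDE4; plated 1000 cells/well, compounds up to 22.9 uM final. Membrane-potential dye fluorescence (ex 535/em 590) was read; parental cells received 10 uM forskolin + 100 uM RO 20-1724.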
Background: qHTS replaces the single test concentration by a dilution series.

Experiment [10] concerns the target Cytochrome P450 3A4 (Homo sapiens) (UniProt P08684). Nature of the experiment: qHTS Assay for Activators of Cytochrome P450 3A4 (AID 885; active = well fitted curve in the direction sought with a large enough effect; an effect the other way counts as inactive or inconclusive; also: nearly all actives have a fitted effect of over 65% in size). Conditions: recombinant CYP3A4, Luciferin-PPXE luminescence, 60 min; series mostly up to 11.4 µM. The procedure, abridged: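 20nM CYP3A4 + 25uM Luciferin-PPXE (=KM), 200mM KPO4; cpd 10 min RT; NADPH regen, 60 min RT; stop w/ detection buffer, 20 min; luminescence. Normalized to 57 uM ketoconazole.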

The target in experiment [11] is Cytochrome P450 2C19 (Homo sapiens) (UniProt P33261). Nature of the experiment: qHTS Assay for Inhibitors and Substrates of Cytochrome P450 2C19 (AID 899; active = well fitted curve in the direction sought with a large enough effect; an effect the other way counts as inactive or inconclusive; also: potency is read from the fitted curve at half-maximal effect; nearly all actives have a fitted effect of over 60% in size). Conditions: recombinant CYP2C19, luciferin-H EGE luminescence; series mostly up to 11.4 µM. An outline of the steps:
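Human CYP2C19 (5nM) with Luciferin-H EGE at 10uM (its KM) in 50mM KPO4 was preincubated with compound for 10 min at 37C. NADPH regeneration started a 60 min 37C reaction. Luciferin was read by luminescence, normalized to 57uM ketoconazole.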

Experiment [12] has as its target Cytochrome P450 2D6 (Homo sapiens) (UniProt P10635). Kind of experiment: qHTS Assay for Inhibitors and Substrates of Cytochrome P450 2D6 (AID 891; active = well fitted curve in the direction sought with a large enough effect; an effect the other way counts as inactive or inconclusive; also: nearly all actives have a fitted effect of over 60% in size; also: potency is read from the fitted curve at half-maximal effect). Conditions: recombinant CYP2D6, luciferin-ME EGE luminescence; series mostly up to 11.4 µM. The procedure, abridged: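 Human CYP2D6 (5 nM) with 30 uM Luciferin-ME EGE (at Km) in 100 mM KPO4, compound preincubated 10 min, then NADPH regeneration system for 60 min at room temperature. Luciferin read by luminescence; normalized to 1.43 uM quinidine.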

Experiment [13] is described as follows: Confirmation and Secondary Assay for Modulators of Hemoglobin Beta Chain Splicing at IVS2 654 locus (AID 910; active = well fitted curve in the direction sought with a large enough effect; an effect the other way counts as inactive or inconclusive;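 also: per-well total GFP intensity by laser scanning cytometry after 2-day treatment; % of control where 0% means no effect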). The conditions noted are these: HeLa EGFP-654 splicing reporter, GFP fluorescence, 48 h; series mostly up to 38.3 µM. An outline of the steps:
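HeLa cells stably carrying EGFP interrupted by mutant beta-globin IVS2-654 intron (CMV-driven) were treated with compound for 2 days at 37C; corrected splicing was scored as total peak GFP intensity per well (488 nm excitation, 500-520 nm emission).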

Experiment [14] can be described thus: qHTS Assay for Identification of Small Molecule Agonists for Hypoxia Response Element Signaling Pathway (AID 914; active = well fitted activation curve with a large enough effect in the signal ratio, with a control signal flat, not every such curve was filed as active; the % refers to the signal ratio; also: % of control where 0% means no effect). The conditions noted are these: ME-180 (cervical carcinoma) HRE-bla reporter, beta-lactamase ratio, CoCl2, 17 h; activation: active compounds read high. The procedure, abridged: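 qHTS titration; ME-180 HRE-bla cells; EC50 CoCl2 co-treatment, 17 h at 37 degrees Celsius; CCF4 dye, ex 405nm, em 460nm and 530nm; %Activity from ratio; AC50.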

Experiment [15] can be described thus: Confirmation and Secondary Assay for Modulators of Hemoglobin Beta Chain Splicing at IVS2 705 locus (AID 930; active = well fitted curve in the direction sought with a large enough effect; an effect the other way counts as inactive or inconclusive;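 also: HeLa cells stably expressing the EGFP-705 splicing reporter; GFP fluorescence per well restored by corrected splicing of the IVS2-705 intron in EGFP; % of control where 0% means no effect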). The conditions noted are these: HeLa EGFP-705 splicing reporter, GFP fluorescence, 48 h; series mostly up to 38.3 µM. An outline of the steps:
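Secondary splice-site specificity test uses HeLa expressing CMV-driven EGFP interrupted by IVS2-705; cells were treated 2 days at 37C with 500 nM antisense PNA as positive control.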

SMILES strings stand for the structures. A number with no mark means an inactive call. Inconclusive results are not listed. Activity calls are given as the source filed them. Unless noted, calls follow the shape of the dose curve; as a rule, active = well fitted curve in either direction with a large enough effect (not every such curve was filed as active); inconclusive = small, poorly fitted or top-dose-only effect, or another doubt; inactive = flat fitted curve, though single readings scatter. Some results are limits rather than exact numbers.

Lysosomal acid glucosylceramidase (Homo sapiens), sequence (P04062 whole entry, looked up): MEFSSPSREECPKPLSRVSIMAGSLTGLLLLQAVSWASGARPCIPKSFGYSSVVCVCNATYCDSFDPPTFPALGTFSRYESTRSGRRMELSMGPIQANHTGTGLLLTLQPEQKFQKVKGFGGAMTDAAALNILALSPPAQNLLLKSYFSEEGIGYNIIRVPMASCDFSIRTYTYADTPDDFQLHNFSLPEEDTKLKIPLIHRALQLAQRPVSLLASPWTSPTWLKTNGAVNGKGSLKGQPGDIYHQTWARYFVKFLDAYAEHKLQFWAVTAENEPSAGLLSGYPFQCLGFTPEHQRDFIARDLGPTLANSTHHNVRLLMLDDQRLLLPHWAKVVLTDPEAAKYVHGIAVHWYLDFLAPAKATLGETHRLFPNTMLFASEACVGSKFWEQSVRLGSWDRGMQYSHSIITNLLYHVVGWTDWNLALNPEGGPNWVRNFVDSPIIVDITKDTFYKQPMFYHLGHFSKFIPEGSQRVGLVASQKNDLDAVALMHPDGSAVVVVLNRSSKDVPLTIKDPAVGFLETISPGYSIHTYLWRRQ
Cytochrome P450 2D6 (Homo sapiens), sequence (P10635 whole entry, looked up): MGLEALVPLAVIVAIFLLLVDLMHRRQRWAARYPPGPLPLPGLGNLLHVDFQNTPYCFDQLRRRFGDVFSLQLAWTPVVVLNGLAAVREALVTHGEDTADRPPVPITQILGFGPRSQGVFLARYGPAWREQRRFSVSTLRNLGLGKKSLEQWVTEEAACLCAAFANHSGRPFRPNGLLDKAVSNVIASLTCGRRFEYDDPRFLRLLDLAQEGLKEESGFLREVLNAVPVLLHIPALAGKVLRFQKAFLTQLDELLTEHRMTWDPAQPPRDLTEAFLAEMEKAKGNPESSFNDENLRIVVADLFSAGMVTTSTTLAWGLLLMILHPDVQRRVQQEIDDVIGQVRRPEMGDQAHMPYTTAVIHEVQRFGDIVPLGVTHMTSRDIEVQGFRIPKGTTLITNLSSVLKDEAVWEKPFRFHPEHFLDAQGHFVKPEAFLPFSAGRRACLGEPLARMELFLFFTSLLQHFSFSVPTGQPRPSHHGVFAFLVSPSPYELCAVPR
Cytochrome P450 3A4 (Homo sapiens), sequence (P08684 whole entry, looked up): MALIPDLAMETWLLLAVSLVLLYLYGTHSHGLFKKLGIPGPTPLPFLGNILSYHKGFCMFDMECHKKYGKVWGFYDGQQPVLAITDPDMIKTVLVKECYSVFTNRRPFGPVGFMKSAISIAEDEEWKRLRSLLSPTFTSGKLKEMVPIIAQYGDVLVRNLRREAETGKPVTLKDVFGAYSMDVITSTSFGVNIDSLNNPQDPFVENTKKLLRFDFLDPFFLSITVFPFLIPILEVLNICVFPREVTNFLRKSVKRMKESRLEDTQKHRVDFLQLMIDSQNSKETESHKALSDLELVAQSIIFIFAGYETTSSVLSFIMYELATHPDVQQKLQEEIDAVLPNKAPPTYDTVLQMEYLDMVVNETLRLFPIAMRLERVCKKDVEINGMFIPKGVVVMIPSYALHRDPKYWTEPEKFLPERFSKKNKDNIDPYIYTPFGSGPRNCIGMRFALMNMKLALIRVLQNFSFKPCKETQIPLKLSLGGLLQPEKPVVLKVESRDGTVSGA
3',5'-cyclic-AMP phosphodiesterase 4B (Homo sapiens), sequence (Q07343 whole entry, looked up): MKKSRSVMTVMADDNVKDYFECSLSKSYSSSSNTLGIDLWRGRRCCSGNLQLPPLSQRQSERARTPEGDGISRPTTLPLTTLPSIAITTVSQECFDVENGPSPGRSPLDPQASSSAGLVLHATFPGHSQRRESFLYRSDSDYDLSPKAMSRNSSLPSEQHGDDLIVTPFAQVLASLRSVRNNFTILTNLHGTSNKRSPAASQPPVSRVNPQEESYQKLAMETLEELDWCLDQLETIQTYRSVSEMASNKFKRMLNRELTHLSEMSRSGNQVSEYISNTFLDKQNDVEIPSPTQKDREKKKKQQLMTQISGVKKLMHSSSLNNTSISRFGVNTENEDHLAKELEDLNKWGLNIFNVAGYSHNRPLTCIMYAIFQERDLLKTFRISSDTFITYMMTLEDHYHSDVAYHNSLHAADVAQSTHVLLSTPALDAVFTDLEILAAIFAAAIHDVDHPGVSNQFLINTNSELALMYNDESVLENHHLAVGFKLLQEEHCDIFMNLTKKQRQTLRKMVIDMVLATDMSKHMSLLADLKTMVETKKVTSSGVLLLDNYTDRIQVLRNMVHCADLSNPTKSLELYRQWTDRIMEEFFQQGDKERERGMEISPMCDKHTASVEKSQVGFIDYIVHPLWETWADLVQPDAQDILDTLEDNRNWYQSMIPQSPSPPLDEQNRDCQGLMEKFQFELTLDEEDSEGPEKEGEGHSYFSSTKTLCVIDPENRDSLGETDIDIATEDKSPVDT
Cytochrome P450 2C19 (Homo sapiens), sequence (P33261 whole entry, looked up): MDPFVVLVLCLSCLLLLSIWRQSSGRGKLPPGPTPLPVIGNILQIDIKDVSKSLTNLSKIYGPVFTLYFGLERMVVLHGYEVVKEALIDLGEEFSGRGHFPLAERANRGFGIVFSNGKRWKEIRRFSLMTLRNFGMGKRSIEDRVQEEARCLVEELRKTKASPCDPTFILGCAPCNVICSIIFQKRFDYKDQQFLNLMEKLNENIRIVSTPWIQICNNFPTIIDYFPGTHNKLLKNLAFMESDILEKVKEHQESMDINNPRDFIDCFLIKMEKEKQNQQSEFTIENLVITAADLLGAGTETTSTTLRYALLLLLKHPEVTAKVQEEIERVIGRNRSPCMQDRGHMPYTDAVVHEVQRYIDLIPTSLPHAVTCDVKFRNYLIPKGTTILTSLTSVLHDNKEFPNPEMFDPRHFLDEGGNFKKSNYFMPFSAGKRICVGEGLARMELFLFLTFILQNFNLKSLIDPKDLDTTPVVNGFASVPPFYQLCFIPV

With `CCCn1cnc2c(SCc3ccc(Cl)cc3)nc(N)nc21`, the Potency in experiment [1] is above 11.4 µM; in [3], 1.26 µM (active); in [6], above 46 µM; in [7], above 9.22 µM; in experiment [11], 0.501 µM (active). Further, the figures for the activity change, negative = inhibition in experiment [2] and in experiment [4] were -19.8% and -4.9%, respectively. For the same molecule, the activity, negative = inhibition in experiment [5] is -5.52%. In addition, the Potency result in [8], in experiment [9] and in [10] was “inactive” in each case.

`O=C1/C(=C/c2cccnc2)SC(=S)N1Cc1ccco1`: the Potency in experiment [1] is above 11.4 µM; in experiment [3] it was 0.501 µM (active); in [6] it was above 46 µM; in experiment [7] it was above 9.22 µM; in [11], 3.16 µM (active). Further, the activity change, negative = inhibition in experiment [2] was 0.116%; in [4], -2.58%. Also, in [5], the activity, negative = inhibition was -9.72%. Besides, the Potency result in [8], in [9] and in [10] was “inactive” each time.

Regarding `Nc1ccc(S(=O)(=O)NCCS(=O)(=O)O)cc1`, the values for the Potency in [1], in [6] and in [7] were above 11.4 µM, above 46 µM and above 9.22 µM, respectively. Also, the values for the activity change, negative = inhibition in [2], in experiment [3] and in experiment [4] were -2.08%, -3.1% [at 2.29 µM] and 6.94%, respectively. Also, in [5], the activity, negative = inhibition was -3.3%. For the same molecule, the Potency result in experiment [8], in experiment [9] and in [12] was “inactive” each time.

Take `CN(C)C(=O)c1ccc(-c2nc(Nc3ccncc3)c3ccccc3n2)cc1`: the Potency in [1] is 3.84 µM (active); in [3], 7.94 µM (active); in experiment [6], above 46 µM; in experiment [7], above 46 µM. For the same molecule, the activity change, negative = inhibition in experiment [2] was -14.2%; in [4], -7.95%. Further, the activity, negative = inhibition in [5] is -6.09%. The Potency entry in experiment [8], in experiment [9] and in [10] was “inactive” in each case. Further, the molecule was classed as inactive in experiment [13] and in experiment [15]. In experiment [14], the activation is -8.23%.

On to `COc1ccc(OC)c(-c2cc(C(=O)O)c3cc4ccccc4cc3n2)c1`, for which the Potency is above 11.4 µM in experiment [1], above 46 µM in [6], above 9.22 µM in experiment [7] and 3.98 µM (active) in experiment [12]. Moreover, the values for the activity change, negative = inhibition in experiment [2], in experiment [3] and in [4] were 4.44%, -21.4% [at 2.29 µM] and 15.6%, respectively. In addition, in [5], the activity, negative = inhibition is 4.07%. The Potency result in [8] and in experiment [9] was “inactive” in each case.

As to `c1ccc(C(CCN2CC3CCC(CC3)C2)c2ccccc2)cc1`, the Potency is above 11.4 µM in experiment [1], above 46 µM in experiment [6], above 9.22 µM in experiment [7] and 0.794 µM (active) in experiment [12]. Besides, the activity change, negative = inhibition was 2.88% in experiment [2] and -81.8% (active) in [4]. The Potency result in experiment [3], in experiment [8] and in experiment [9] was “inactive” throughout. Further, in experiment [5], the activity, negative = inhibition is 0.0517%.

Turning to `Nc1ccccc1SCc1csc(-c2ccc(Cl)cc2)n1`, the Potency was above 11.4 µM in [1]; 0.631 µM (active) in experiment [3]; above 46 µM in experiment [6]; above 9.22 µM in experiment [7]; 0.501 µM (active) in [11]. The values for the activity change, negative = inhibition in experiment [2] and in experiment [4] were -17.2% and -25.4%, respectively. Moreover, the activity, negative = inhibition in [5] is -11.2%. Also, the Potency result in experiment [8], in experiment [9] and in experiment [10] was “inactive” throughout.

The record behind these values is PubChem BioAssay (NCATS).
